Assay results from PubChem BioAssay.
Active and inactive are the calls of the source.

Assay: changes in parasitized red cell lysis, either direction – P. falciparum Indochina, OD700, 3 h, PSAC antagonist project, primary screen (AID 1156)
Conditions: P. falciparum-infected erythrocytes, osmotic lysis, higher = more signal, called active from +8 up or from −8 down

SMILES | z-score
O=C1N(CCS(=O)(=O)c2ccccc2)Cc2ccccc2C[C@@]12COC(c1ccc(OCCCO)cc1)=N2 | 4.23 (inactive)
C[N+](C)(C)CCCCNC(=O)[C@H]1C[C@H]2C(=O)NCC(=O)N2[C@H]1c1ccc(O)cc1 | -0.393 (inactive)
CC(C)N1C(=O)c2ccccc2[C@](C)(C(=O)O)[C@@H]1c1ccc(CO)cc1 | 0.209 (inactive)
C[N+](C)(C)CCCCCCNC(=O)[C@@H]1C[C@@H]2C(=O)NCC(=O)N2[C@@H]1c1ccc(O)cc1 | -1.53 (inactive)
COCCCNC(=O)[C@@]1(Cc2ccccc2CN=[N+]=[N-])N=C(c2ccc(OCCCO)cc2)O[C@H]1c1ccccc1N=[N+]=[N-] | 2.72 (inactive)
COC(=O)[C@@]1(Cc2ccc(OC)cc2)[C@H]2c3cc(C(=O)N(C)C)n(CCF)c3C[C@H]2CN1C(=O)c1ccccc1 | 0.865 (inactive)
C=CCNC(=O)[C@H]1[C@@H]2C(=O)O[C@@H](c3ccccc3)[C@@H](c3ccccc3)N2[C@@H](c2ccc(OCCO)cc2)[C@]12C(=O)N(C(=O)OCCOC)c1ccc(C#CC3=CCCCC3)cc12 | 0.178 (inactive)
O=C1C2C=CC(C(O)c3cccc4ccccc34)N(Nc3ccccc3)C2C(=O)N1c1ccccc1 (stereo not given) | 0.214 (inactive)
COc1ccc(C#Cc2ccc3c(c2)[C@]2(C(=O)N3)[C@H](C(=O)O)[C@H]3C(=O)O[C@H](c4ccccc4)[C@H](c4ccccc4)N3[C@@H]2c2ccc(OCCO)cc2)cc1 | -8.91 (active)
C=CCOC(=O)[C@H]1[C@@H]2C(=O)O[C@@H](c3ccccc3)[C@@H](c3ccccc3)N2[C@@H](c2ccc(OCCOC(=O)[C@H]3C[C@H]4C(=O)N[C@@H](CCCCN(C)C)C(=O)N4[C@H]3c3ccc(O)cc3)cc2)[C@]12C(=O)Nc1ccccc12 | 3.2 (inactive)
COC(=O)[C@@]1(Cc2ccccc2)[C@H]2c3cc(C(=O)N(C)C)n(Cc4ccccn4)c3C[C@H]2CN1C(=O)c1ccccc1 | 0.365 (inactive)

Assay: plasmodial surface anion channel blockers, osmotic lysis – cell-based, P. falciparum Indochina, OD700, 18 h, primary screen (AID 1157)
Conditions: P. falciparum Indochina infected erythrocytes, osmotic lysis OD700, 18 h; higher = more signal, called active from +8 up or from −8 down

SMILES | z-score
C[N+](C)(C)CCCC[C@@H]1NC(=O)[C@@H]2C[C@H](C(=O)O)[C@H](c3cccc(OCCO)c3)N2C1=O | 0.276 (inactive)
COCCOC(=O)N1C(=O)[C@@]2(c3cc(C#CCC(C(=O)OC)C(=O)OC)ccc31)[C@H](c1ccc(OCCO)cc1)N1[C@H](c3ccccc3)[C@H](c3ccccc3)OC(=O)[C@H]1[C@@H]2C(N)=O | 0.59 (inactive)
Cc1cc(C)c(C(O)C2C=CC3C(=O)N(c4ccccc4)C(=O)C3N2Nc2ccc([N+](=O)[O-])cc2)c(C)c1 (stereo not given) | 1.13 (inactive)
O=C(CS)NCCCCCNC(=O)[C@@H]1C[C@@H]2C(=O)N3CCC[C@H]3C(=O)N2[C@@H]1c1ccc(O)cc1 | 0.251 (inactive)
C[C@@H]1ON(c2ccccc2)[C@H](c2ccccc2)[C@H]1C(=O)N1C(=O)OC[C@H]1Cc1ccccc1 | 0.379 (inactive)
[N-]=[N+]=Nc1ccccc1[C@@H]1OC(c2ccc(OCCCO)cc2)=N[C@]1(CCS(=O)(=O)c1ccccc1)C(=O)NCc1ccccc1 | 4.33 (inactive)
COc1ccc([Si](C)(C)[C@@H]2[C@@H](CC(=O)N(CCO)Cc3ccccc3)O[C@]3(C(=O)N(Cc4ccc(N5CCOC5=O)cc4)c4ccccc43)[C@H]2C)cc1 | 0.821 (inactive)
COc1ccccc1CN1C(=O)c2ccccc2[C@@H](C(=O)NCC(C)C)[C@@H]1c1ccc(CO)cc1 | 0.206 (inactive)
COC(=O)[C@@]1(Cc2ccc(F)cc2)[C@@H]2[C@@H](CC(=O)[C@H]2CC(=O)C(=O)N2CCCC2)CN1C(=O)c1ccccc1 | 0.935 (inactive)
CC1CC/C=C\[C@H]2OC34C=CCN(c5ccc(Cl)cc5)C(=O)[C@H]3N(C(CO)C(C)C)C(=O)[C@]4(C)C2C(=O)O1 (stereo not given in full) | 0.647 (inactive)
C=CCC(OC(C)=O)[C@@H]1[C@@H](N(Cc2cccc3ccccc23)C(=O)Cc2ccc(F)cc2)c2cc(OCCCO)ccc2N1C(=O)Cc1ccc(OC)cc1 (stereo not given in full) | -0.545 (inactive)
COC(=O)[C@]1(Cc2ccccc2CN=[N+]=[N-])N=C(c2ccc(OCCCO)cc2)O[C@@H]1c1ccccc1 | 6.71 (inactive)
CCCc1cc2c(n1Cc1ccc(OC)cc1)C(C)C1CN(C(=O)c3ccccc3)C(C)(C(=O)OC)C21 (stereo not given) | 0.25 (inactive)
CN(C)C(=O)[C@@]1(CCC(=O)OC(C)(C)C)N=C(c2ccc(OCCCO)cc2)O[C@H]1c1ccccc1N=[N+]=[N-] | 3.02 (inactive)
